PubChem BioAssay AID463183 (Sanford-Burnham Center for Chemical Genomics, 2010)
The other results are listed elsewhere or left out. Active and inactive are the calls of the source.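 How the source made its calls: active means inhibition of lipid droplet metric at least 50%, with more than 300 cells in each of four replicates; inconclusive means wells under 300 cells, flagged as toxic or low count; inactive means the rest.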

Assay: hepatocyte lipid droplet accumulation inhibitors, confirmation, imaging, AML12 mouse hepatocytes, single concentration, high-content (AID 463183);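 on cell count: cells counted after overnight compound exposure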;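 on inhibition: plate controls were DMSO with oleic acid for no effect and 5 µM Triacsin-C for full effect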
Settings: BODIPY lipid droplet imaging, at 5.2 µM, droplets induced with 100 µM oleic acid; cell count: measured here: cell count, cytotoxicity; inhibition: stronger effect = higher value

| SMILES | cell count | inhibition |
| --- | --- | --- |
| CCOC(=O)C1=C(CC)OC(N)=C(C#N)C1c1ccc(F)cc1F (configuration not stated) | 1680 cells | 10.3% (inactive) |
| COc1cccc(/C=C(/CC(=O)Nc2ccc(N3CCOCC3)cc2)c2nc3ccccc3s2)c1 | 1580 cells | 94.7% (active) |
| CN(C)c1ccc(Nc2c3c4c(cccc4n(C)c2=O)C(=O)c2ccccc2-3)cc1 | 1580 cells | 14.8% (inactive) |
| CCc1ccc(NC(=O)C(C)OC(=O)/C=C/c2cccc([N+](=O)[O-])c2)cc1 (configuration not stated) | 1510 cells | 48% (inactive) |
| COc1ccc(/C=C(\NC(=O)c2ccc(OCC(C)C)cc2)C(=O)OCc2ccco2)cc1 | 1460 cells | 91.6% (active) |
| Cc1cc(C(=O)NC2CCCc3c2cnn3-c2cccc(C)c2C)c(C)o1 (configuration not stated) | 1560 cells | 78.5% (active) |
| Cc1c(C(=O)NCc2ccccc2)cnn1-c1ccccc1 | 1670 cells | 26.9% (inactive) |
| CCCc1ccc(-c2csc(NC(=O)Cc3cccs3)n2)cc1 | 1560 cells | 104% (active) |
| Cc1ccc(N2C(=O)C(NC(=O)c3c(F)cccc3F)(C(F)(F)F)C3=C2CC(C)(C)CC3=O)cc1 (configuration not stated) | 1590 cells | 87.5% (active) |
| Cc1cc(NC(=O)CSc2nc(C(C)C)nc3sc4c(c23)CCC(C)C4)no1 (configuration not stated) | 1700 cells | 105% (active) |
| CCOc1ccc(CCNC(=O)Nc2ccccc2)cc1OCC | 1550 cells | 109% (active) |
| O=C(CN1CCc2cc3c(cc2C1)OCCCO3)Nc1ccccc1 | 1530 cells | 15.8% (inactive) |
| CCCN(CCC)c1nc2c(C)cccn2c(=O)c1/C=C1/SC(=S)N(Cc2ccco2)C1=O | 1560 cells | 51.2% (inactive) |
| COc1ccc(Cl)cc1NC(=O)CN(C)C(=O)CCCc1c[nH]c2ccccc12 | 1450 cells | 85% (active) |
| CCCCN1C(=O)/C(=C/C=C2/C=Cc3ccccc3N2CC)SC1=S | 1580 cells | -4.78% (inactive) |
| O=[N+]([O-])c1ccccc1N/N=C1\CCc2ccccc21 | 1520 cells | 31.2% (inactive) |
| O=C1Nc2ccc(Br)cc2/C1=N/N=C/C1=C(N2CCOCC2)C(=C\c2ccccc2)/CC1 | 1660 cells | 65.8% (active) |
| CCCN(CCC)c1ccc(C(O)c2nnc(-c3ccccc3)o2)cc1 (configuration not stated) | 1610 cells | 106% (active) |
| COc1ccc(OC)c(-c2csc(-c3cccs3)n2)c1 | 1580 cells | 13.4% (inactive) |
| COc1cc(/C=N/NC(=O)Nc2ccccc2)ccc1OCCOc1ccccc1C | 1640 cells | -21.6% (inactive) |
| COc1ccc(C(C(=O)NC(C)(C)C)N(Cc2ccc(F)cc2)C(=O)CCC(=O)Nc2cc(C)on2)cc1 (configuration not stated) | 1630 cells | 108% (active) |
| CC(NC(=O)c1cccc2ccccc12)c1ccc2c(c1)CCCC2 (configuration not stated) | 1640 cells | 98.5% (active) |
| CCOc1ccc(CCNC(=O)CCc2nnc3ccc(N4CCCC4)nn23)cc1OCC | 1650 cells | 100% (active) |
| COCCCNC(=O)CN1C(=O)CSc2ccc(S(=O)(=O)N3CCOCC3)cc21 | 1530 cells | -1.8% (inactive) |
| Cn1c(=O)[nH]c(=O)c2c1nc(N1CCN(C(c3ccccc3)c3ccccc3)CC1)n2CCO | 1570 cells | 78.2% (active) |
| CC(C)(C)NC(=O)Cn1cnc2cc([N+](=O)[O-])ccc2c1=O | 1630 cells | 21.8% (inactive) |
